Compound activity: PubChem, several laboratories
ROMK mod: human ROMK K+ channel modulation, primary screen | B-score at 10 µM | P48048 | Tet-inducible ROMK, thallium flux fluorescence; actives lie on both sides | 130,000 tested, 2% active;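 active = signal ratio slope over the read window, or its plate-corrected B-score, at least 3 SD from the plate mean, either direction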;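 also: B-score of the F/F0 ratio slope over 7 to 12 s after thallium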
Target sequence (P48048 whole entry, looked up): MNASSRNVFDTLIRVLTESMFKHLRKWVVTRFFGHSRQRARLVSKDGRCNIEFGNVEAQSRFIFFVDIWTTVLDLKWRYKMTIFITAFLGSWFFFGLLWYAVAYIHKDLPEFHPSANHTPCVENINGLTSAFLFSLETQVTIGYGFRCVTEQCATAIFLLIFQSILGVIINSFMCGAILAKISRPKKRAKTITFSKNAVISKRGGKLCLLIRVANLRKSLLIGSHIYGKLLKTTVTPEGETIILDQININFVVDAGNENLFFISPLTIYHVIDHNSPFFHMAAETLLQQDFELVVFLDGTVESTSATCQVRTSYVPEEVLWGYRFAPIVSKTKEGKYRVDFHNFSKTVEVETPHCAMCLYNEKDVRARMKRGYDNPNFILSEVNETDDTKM
WT yeast gro inh: growth inhibition of WT yeast, mitochondrial fusion screen; AID 1362; 190,000 tested, 2.1% active; mitochondrial fusion phenotypic screen, WT strain; inhibition, % at 10 µM; in the data active = inhibition above about 58%; tested in S. cerevisiae
L major viab: reduces viability of Leishmania major promastigotes. resazurin fluorescence viability. inhibition, % at 10 µM. 200,000 tested, 9% active; in the data active = inhibition above about 50%;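 also: promastigotes grown with compound for 44 hours at 28 °C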
Ins promoter up: MIN6 insulin promoter up-regulation; MIN6 insulin promoter-GFP reporter, high-content imaging; stronger effect = higher value; 190,000 tested, 0.3% active; z-score at 5 µM;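 active = z-score above 3 at 5 µM with at least 500 cells counted in the well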
Cl transport mod: KCC2 (human) Cl- transport modulation; B-score of Tl+ flux slope (higher = more flux/activation; lower = inhibition) at 10 µM; Q9H2X9; 190,000 tested, 2.2% active; KCC2 cells, thallium flux FluoZin-2 fluorescence;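 active = thallium flux slope and its plate-corrected score both differing from the plate sample mean at a set confidence after two filtering rounds, in either direction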;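 also: slope of fluorescence scaled to starting intensity during 10 to 20 s after thallium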
Insulin prom inh: TRM-6 insulin promoter activity inhibition. TRM-6 cells (human fetal islet line), insulin promoter-eGFP reporter, imaging; reporter expression induced with tamoxifen. inhibition, % at 2 µM. 130,000 tested, 0.9% active. AID 1273;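 active = inhibition above the mean plus 3 SD, with well images judged a real hit on visual review, cut at about 60% in these data, passing the limit was not always enough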
* = called active by the depositor; ? = inconclusive; · = no result shown. Most compounds without a hit are left out; they make up all but 12% or so of the library.

SMILES	ROMK mod	WT yeast gro inh	L major viab	Ins promoter up	Cl transport mod	Insulin prom inh
O=C(Cn1cnc([N+](=O)[O-])c1)NCc1ccc(F)cc1	0.44	21	-11	0.37	·	·
O=C(NCc1cccnc1)c1cc(Sc2cccc(Cl)c2)nc2ccccc12	-1.1	0	68*	-0.67	0.013	-30
c1ccc(-c2ccc(C3=Nn4c(nnc4-c4cccs4)SC3)cc2)cc1	·	·	·	-0.96	-0.53	·
CCc1c(C(=O)NC2CCCCC2)[nH]c(C)c1C(C)=O	-0.76	8	7	3.9*	·	·
ClC1=C(Cl)C(Cl)=C(Cl)C1=C/C=C/c1ccccc1	·	·	·	-1.6	-0.024	·
COc1ccc2c3c(cccc13)C(=O)N(O)C2=O	·	23	35	0.22	-0.21	-14
O=C(NCc1ccc2c(c1)OCO2)c1ccc(CN2CCOCC2)cc1	·	-3	3	0.6	·	89*
O=C(N/N=C\c1ccco1)Nc1cccc(Cl)c1	-0.46	0	63*	0.48	-1.3	-14
Cc1nc(NC(=O)c2ccccc2)sc1-c1csc(N)n1	0.58	-2	15	-0.82	·	21
CCN(CC)CC(=O)Nc1ccc(-c2nc3cc(NC(=O)CN(CC)CC)ccc3o2)cc1	·	11	86*	·	-2.2	·
CC(=O)Nc1ccc(S(=O)(=O)N2CCSC2c2ccccc2Cl)cc1 (stereo not given)	·	-17	64*	-0.62	·	45
COCC(C)n1c(C)cc(C(=O)CSc2nnnn2-c2ccc(O)cc2)c1C (stereo not given)	-0.11	-1	73*	·	-0.28	-39
CC1(C)CC(=O)/C(=C\c2cccc([N+](=O)[O-])c2)C(C)(C)N1	·	21	100*	·	0.067	-44
O=C(Nc1cc(C(F)(F)F)ccc1N1CCOCC1)c1cccs1	-0.9	-7	-1	0.31	·	-4
Cc1cc(C)n(/N=C/c2ccc(O)cc2)c(=O)c1C#N	·	-10	-2	0.08	·	·
CN(C)C(=O)C1C2NC(=S)N(c3cccc(Cl)c3)C1(C)Oc1ccc(Cl)cc12 (stereo not given)	-2.1	-10	7	3.5*	1.4	-7
Cc1cc(NC(c2cccnc2)c2ccc3cccnc3c2O)no1 (stereo not given)	·	0	99*	-3.9	-1.4	-6
COc1cc2c(cc1[N+](=O)[O-])n(C(C)C)c(=O)n2C(C)C	2.1	6	2	0.97	0.25	-57
CN(C)CCCn1c(NC(=O)C2CCCCC2)nc2ccccc21	-0.14	-1	-3	-0.17	·	18
CCOC(=O)c1ccc(Oc2c(C)oc3cc(OS(C)(=O)=O)ccc3c2=O)cc1	·	-12	53*	·	0.17	7
O=C(O)/C=C/c1ccccc1[N+](=O)[O-]	·	·	·	-0.73	·	·
CCc1cc2cc(C)c(C)cc2nc1SCC(=O)NNC(=O)c1ccco1	·	10	-6	0.97	·	33
CCCCCCCCCC[n+]1cccc(C(=O)N(CC)CC)c1	-1.7	19	90*	-0.39	0.88	-81
O=C1c2ccc([N+](=O)[O-])cc2C(=O)N1c1ccc(Cl)cn1	0.45	-2	-8	-0.37	0.92	·
CC(C)(C)c1cc(N)n2nc(C(C)(C)C)cc2n1	-0.044	15	66*	0.04	1	30
SMILES	ROMK mod	WT yeast gro inh	L major viab	Ins promoter up	Cl transport mod	Insulin prom inh
O=C(CC1Oc2ccccc2NC1=O)NCCc1ccccc1 (stereo not given)	·	13	-8	0.38	-0.2	·
CCc1ccc(NC(=S)Nc2cccc3cnccc23)cc1	-0.23	61*	2	-0.35	0.35	·
Cc1ccc(S(=O)(=O)N2CCOCC2)cc1C(=O)Nc1nc(-c2cccnc2)cs1	·	2	0	1.6	·	?
Cc1ccc([N+](=O)[O-])cc1NC(=S)NC(=O)C(C)(C)C	-0.66	9	2	0.25	-0.047	·
O=C(C[n+]1ccccc1)Nc1nc2ccccc2s1	0.36	2	-6	0.22	-0.096	8
COc1ccccc1OCc1ccc(C(=O)n2nc(C)c(Cl)c2C)o1	·	-7	-6	0.04	-0.81	-130
CC1CCN(c2nc(/C=C/c3ccccc3)nc3ccccc23)CC1	·	66	63*	-0.76	0.039	·
NC(=O)C(=O)N/N=C1\CCc2ccccc21	0.043	-4	-3	-0.01	0.7	·
COc1ccc(C[C@H]2CN3C(=NC[C@@H]3C(C)C)N2CCNC(=O)c2ccc(C)c(Br)c2)cc1	·	2	99*	-2.2	-1.1	·
COc1ccc(Cl)cc1NC(=S)NCCC(c1ccccc1)c1ccccc1	·	46	41	-0.24	-0.38	·
Cc1ccc(-c2nnn3c2nc(NCCc2ccc(S(N)(=O)=O)cc2)c2ccccc23)cc1	1.6	0	73*	0.28	1	0
N#C/C(=N\Nc1cccc([N+](=O)[O-])c1)C(=O)c1ccc(Br)cc1	3.1*	67*	14	-1.4	-6.8*	·
CCN(CC(=O)Nc1ccc2c(c1)OCCO2)c1nc(-c2cccnc2)nc2ccccc12	-0.59	11	53*	-0.39	-1.4	·
C/C(=N\N1CCN(C)CC1)c1ccc(Cl)c(Cl)c1	-1.4	-4	81*	-0.54	0.058	·
CCOc1ccccc1Nc1nnc(SCC(=O)NC(=O)c2cccn2C)s1	·	9	56*	0.38	-1.5	6
CN(C(=O)c1ccc2nccnc2c1)C1CCCCC1	·	·	·	1.4	0.42	·
O=C(NCc1cccc(Cl)c1)c1ccc(S(=O)(=O)Nc2cccc(C(F)(F)F)c2)cc1	·	-17	64*	0.03	0.2	-11
CC(C)SC1=NC(C)(C)C=C(/C=C/c2c(Cl)cccc2Cl)N1	-0.86	66*	100*	0.6	-4.6	-29
CCc1ccc2oc(-c3ccc(OC)cc3)cc(=Nc3cccc(C(=O)O)c3)c2c1	2.3*	56	0	-0.74	-7.2*	·
CC(=O)Nc1ccc(CN2CCCC(C(=O)c3cccc(C(F)(F)F)c3)C2)cc1 (stereo not given)	0.47	5	23	0.79	-0.62	·
